ssDAF-12 act = S. stercoralis DAF-12 activation, primary screen; HEK293 ssDAF-12/GRIP1 lit1-tk-luc reporter, luminescence; % of 3 µM dafachronic acid response; activation, % at 6.8 µM; 370,000 tested, 1% active; AID 652126;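 active = activation above the mean over all tested compounds plus 3 SD, cut at about 0.9% in these data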;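 note: 0% = DMSO-only wells and 100% = 3 µM delta7-dafachronic acid wells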
DAX1 inh-1 = inhibitors of human orphan nuclear receptor DAX1 (NR0B1); HEK293 Gal4-DAX1 luciferase reporter, luminescence; inhibition, % at 6.75 µM; 340,000 tested, 0.99% active; AID 504766;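 active = inhibition above the mean over all tested compounds plus 3 SD, cut at about 4.2% in these data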;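 note: 0% = DAX1-transfected cells with DMSO and 100% = empty-vector control cells with DMSO; inhibition shows as a rise in luminescence from relieved DAX1 repression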
DAX1 inh-2 = blocks DAX1 repression of SF-1 activated StAR promoter. inhibition, % at 6.8 µM. HEK293T StAR-luciferase reporter, SF-1/DAX-1 repression relief. 370,000 tested, 1.1% active;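 active = inhibition above the mean over all tested compounds plus 3 SD, cut at about 3.6% in these data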;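 note: 0% = DAX-1 cells with DMSO and 100% = cells lacking DAX-1 with DMSO; higher inhibition means more luminescence from relief of DAX-1 repression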
hgDAF-12 ag = agonists of H. glycines DAF-12 nuclear receptor; AID 687014; 370,000 tested, 1.8% active; activation, % at 6.8 µM; HEK293 GAL4-hgDAF12 UAS-luciferase reporter, agonist luminescence; normalized to butyrate control;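 active = activation above a cutoff set at the mean of all screened compounds plus 3 SD, cut at about 10% in these data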;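 note: 0% = DMSO wells and 100% = sodium butyrate wells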
hcDAF-12 act = H. contortus DAF-12 activation, primary screen; HEK293 hcDAF-12 lit1-tk-luc reporter, luminescence; 0% DMSO, 100% Δ7-dafachronic acid; activation, % at 6.8 µM; 370,000 tested, 1.4% active;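 active = activation above the mean of all tested compounds plus 3 SD, cut at about 5.5% in these data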;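 note: 100% = response to 3 µM Δ7-dafachronic acid high control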
LXRb hcDAF ctr = activates human LXR-beta, counter-screen for hcDAF-12 agonists; shares compounds with hcDAF-12 act; HEK293 Gal4-LXR tk-luc reporter, luminescence, 24 h; normalized: DMSO 0%, positive control 100%; activation, % at 6.8 µM; 3,400 tested, under 10 active;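 active = mean percent activation of the reporter above a cutoff set as the average over tested compounds plus their standard deviation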
Target sequence (P55055 whole entry, looked up, the tested form may be a part): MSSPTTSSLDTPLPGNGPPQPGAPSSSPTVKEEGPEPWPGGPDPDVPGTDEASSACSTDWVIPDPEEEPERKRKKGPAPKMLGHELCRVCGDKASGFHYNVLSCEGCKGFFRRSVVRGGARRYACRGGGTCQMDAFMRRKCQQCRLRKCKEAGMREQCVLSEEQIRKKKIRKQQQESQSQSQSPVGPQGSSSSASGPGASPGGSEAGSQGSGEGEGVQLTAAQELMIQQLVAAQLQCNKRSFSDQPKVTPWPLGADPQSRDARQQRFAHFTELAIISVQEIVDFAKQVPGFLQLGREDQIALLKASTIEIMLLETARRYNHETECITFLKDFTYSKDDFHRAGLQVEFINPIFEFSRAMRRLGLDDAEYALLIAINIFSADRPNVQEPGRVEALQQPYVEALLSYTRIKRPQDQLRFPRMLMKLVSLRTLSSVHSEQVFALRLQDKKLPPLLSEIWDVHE
hcDAF12 conf = confirmation of H. contortus DAF-12 agonists. activation, % at 6.8 µM. shares compounds with hcDAF-12 act. HEK293 hcDAF-12 lit1-tk-luc reporter, luminescence; % of Δ7-dafachronic acid response. 3,400 tested, 61% active;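 active = mean activation across triplicate tests above the threshold derived from the earlier primary screen, cut at about 5.5% in these data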;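 note: 0% = DMSO only wells and 100% = 3 µM Δ7-dafachronic acid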
An asterisk follows results filed as active. An excerpt weighted towards active compounds, which were near 4.1% of everything screened.

`Cc1ccc2ccc(C3C(=O)c4ccccc4C3=O)nc2c1` gave ssDAF-12 act 1.8*, DAX1 inh-1 1, DAX1 inh-2 3, hgDAF-12 ag 14*, hcDAF-12 act 15*, LXRb hcDAF ctr 2 and hcDAF12 conf 19*.
`O=C(C(=O)N1CCN(C(=O)C2CCC2)CC1)c1cccc(C(F)(F)F)c1` gave ssDAF-12 act -1, DAX1 inh-2 1, hgDAF-12 ag 0 and hcDAF-12 act 3.
Screening CNc1cc([N+](=O)[O-])ccc1N/C=C/C(=O)c1cccs1 returned ssDAF-12 act 1, DAX1 inh-1 1, DAX1 inh-2 2, hgDAF-12 ag 3, hcDAF-12 act 8.9*, LXRb hcDAF ctr 0 and hcDAF12 conf 5.
Screening CN1CCC/C1=C/C=C1\SC(=S)NC1=O returned ssDAF-12 act -1, DAX1 inh-1 3, DAX1 inh-2 1, hgDAF-12 ag 1, hcDAF-12 act 7.0*, LXRb hcDAF ctr 0 and hcDAF12 conf 3.
`CN1C(=O)C2(N=c3ccccc3=N2)c2ccccc21` gave DAX1 inh-1 -1.
Screening Oc1[nH]c2ccccc2c1C=Nc1ccc2c(c1)OCCO2 returned ssDAF-12 act 1, DAX1 inh-1 2, DAX1 inh-2 3, hgDAF-12 ag 13*, hcDAF-12 act 8.4*, LXRb hcDAF ctr 1 and hcDAF12 conf 6.9*.
Screening C#CCNC(=O)C[C@H]1C[C@@]2(C(=O)OC)C(=C[C@H](C(C)C)O[C@@H]2C2CC2)N(CCC2=CCCCC2)C1=O returned ssDAF-12 act -1, DAX1 inh-2 -1, hgDAF-12 ag -4 and hcDAF-12 act -1.
Screening CSc1nc(=S)n(Cc2ccccc2)c(C)c1C(C)=O returned ssDAF-12 act -1, DAX1 inh-1 0, DAX1 inh-2 1, hgDAF-12 ag 0, hcDAF-12 act 9.1*, LXRb hcDAF ctr 0 and hcDAF12 conf 1.
`COc1cccc(N2CCN(C(=O)CCn3nnc4ccccc43)CC2)c1` gave ssDAF-12 act -1, DAX1 inh-2 -1, hgDAF-12 ag 2 and hcDAF-12 act -2.
`O=C(O)c1cccc(NC2=C(Cl)C(=O)c3ccccc3C2=O)c1` gave ssDAF-12 act -1, DAX1 inh-1 -1, DAX1 inh-2 1, hgDAF-12 ag 3 and hcDAF-12 act 3.
Screening COc1ccc(C(=O)C(=NNc2ccccc2)c2ccc(OC)cc2)cc1 returned ssDAF-12 act -1, DAX1 inh-1 -2, DAX1 inh-2 -4, hgDAF-12 ag -3 and hcDAF-12 act -1.
Cc1ccc(F)cc1C(=O)N1CCCC(c2nc(-c3cccs3)no2)C1 (stereo not drawn) was read as ssDAF-12 act -1, DAX1 inh-2 0, hgDAF-12 ag 6 and hcDAF-12 act -2.
O=C(N/N=C\c1cn(-c2ccccc2)nc1-c1ccccc1)c1ccc(Br)o1 was read as ssDAF-12 act 0, DAX1 inh-1 -1, DAX1 inh-2 -1, hgDAF-12 ag 5, hcDAF-12 act 9.4*, LXRb hcDAF ctr 0 and hcDAF12 conf 4.
For CCCCc1c(-c2ccccc2OC)ncn1Cc1c(Cl)cccc1Cl the results were ssDAF-12 act -1, DAX1 inh-2 -1, hgDAF-12 ag -2 and hcDAF-12 act -2.
Screening Cc1ccccc1N1CCN(C(=O)COc2cc(=O)n(C)c3ccccc23)CC1 returned ssDAF-12 act 0, DAX1 inh-2 0, hgDAF-12 ag 1 and hcDAF-12 act -4.
Screening Cc1ccc(C(=O)Nc2ncc(Cc3ccccc3)s2)o1 returned ssDAF-12 act 0, DAX1 inh-1 -1, DAX1 inh-2 3.8*, hgDAF-12 ag 7, hcDAF-12 act 12*, LXRb hcDAF ctr 2 and hcDAF12 conf 8.4*.

Screening data as filed in PubChem BioAssay.
